Laboratory results reported in PubChem BioAssay (NCATS).
A number with no mark means an inactive call. Active and inactive are the calls of the source. Calls follow the shape of the dose curve; as a rule, active = well fitted curve in the direction sought with a large enough effect; inconclusive = small, poorly fitted or top-dose-only effect, or another doubt; inactive = no such curve, though single readings can be large or run the other way.

Biological target: Thyrotropin receptor (Homo sapiens) (UniProt P16473)
Sequence (P16473 whole entry, looked up): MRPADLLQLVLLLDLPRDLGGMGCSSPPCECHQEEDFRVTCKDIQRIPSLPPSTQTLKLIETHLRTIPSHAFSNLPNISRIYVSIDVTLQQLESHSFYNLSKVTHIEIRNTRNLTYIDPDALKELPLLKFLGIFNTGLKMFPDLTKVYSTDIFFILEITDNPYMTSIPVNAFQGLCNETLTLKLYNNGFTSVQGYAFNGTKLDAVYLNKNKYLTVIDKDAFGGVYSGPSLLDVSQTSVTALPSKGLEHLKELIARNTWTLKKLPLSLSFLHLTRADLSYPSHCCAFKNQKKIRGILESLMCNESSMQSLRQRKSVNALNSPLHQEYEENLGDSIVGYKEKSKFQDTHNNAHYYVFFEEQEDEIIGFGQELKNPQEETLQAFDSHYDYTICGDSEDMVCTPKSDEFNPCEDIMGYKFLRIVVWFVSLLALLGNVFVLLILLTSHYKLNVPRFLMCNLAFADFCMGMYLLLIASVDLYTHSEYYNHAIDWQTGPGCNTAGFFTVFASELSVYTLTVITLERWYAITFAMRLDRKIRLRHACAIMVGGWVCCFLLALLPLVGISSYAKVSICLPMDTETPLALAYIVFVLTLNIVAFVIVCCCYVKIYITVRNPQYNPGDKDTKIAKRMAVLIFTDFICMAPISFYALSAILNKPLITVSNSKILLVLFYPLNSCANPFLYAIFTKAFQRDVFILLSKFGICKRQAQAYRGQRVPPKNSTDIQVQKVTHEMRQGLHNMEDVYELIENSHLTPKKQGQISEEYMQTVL
Experiment: qHTS Assay for Antagonists of the Thyroid Stimulating Hormone Receptor (AID 488980); also: 0% is about no effect
Conditions: TSHR-expressing cells, cAMP antagonist read-out; series mostly up to 57.5 µM; activity, negative = inhibition: at the top concentration
Text: TSH is an alpha/beta heterodimeric glycoprotein hormone secreted from the anterior pituitary gland which belongs to the glycoprotein hormone family. The actions of TSH are mediated by a seven-transmembrane receptor, which upon TSH binding couples preferentially to the G-alpha (s) protein (Gs), resulting in activation of adenylate cyclase and increase in cyclic adenosine 3', 5' monophosphate (cAMP). The TSH receptor (THSR) is mainly expressed in thyroid follicular cells and regulates their growth and function. This cell based assay was conducted on a TSHR transfected HEK 293 cell line, measuring cAMP stimulation using antibody-based Homogeneous Time Resolved Fluorescence (HTRF).
Our goal is to identify small molecules that will inhibit (antagonize) the thyroid-stimulating hormone receptor (TSHR), a member of the 7 transmembrane-spanning receptor (7TMR) family of cell surface receptors. TSHR-mediated hyperthyroidism is important in thyroid pathology. The development of small molecule antagonists of TSHR may lead to therapeutic approaches for TSHR-mediated hyperthyroidism caused by constitutively activating mutations or stimulating auto-antibodies associated with Graves' disease. Graves' disease is the leading cause of hyperthyroidism and is caused by autoantibodies that stimulate TSHR (TsAbs) causing thyroid growth and unregulated overproduction of thyroid hormones and existing treatments have liabilities (agranulocytosis). In addition, TSHRs are known to be expressed in multiple extrathyroidal tissues including bone, brain, kidney, testis, fat and cells of the immune system but the role of the TSHR in these tissues is not clear. Therefore, TSHR antagonists/inverse agonists could be used as probes of extrathyroidal TSHR function. Finally, TSHR inverse agonists, which are a subclass of antagonists that inhibit agonist-independent (or basal or constitutive) TSHR signaling, could be used to inhibit TSH-independent signaling in patients with recurrent or metastatic thyroid cancer who are receiving thyroid hormone to suppress TSH.
An anti cAMP antibody contains a fluorescent cryptate tag (excitation 337 nm; emission 620 nm) and the acceptor is cAMP-d2 (excitation 620 nm; emission 665 nm). When antibody and cAMP-d2 interact and are excited by a 337 nm light, a FRET occurs resulting in emission at 665 nm. The assay is competition between cAMP-d2 and cAMP (from the cell lysate). The homogeneous protocol allows for one step dispense after stimulation that is automation friendly.
Step, Parameter, Value, Description
1, Cells, 3 uL, 2000 TSHR freshly harvested cells/well 1536 TC treated White solid bottom plate (Cells resuspended in 10 mM HEPES buffered HBSS and 70 uM RO 20-1724)
2, Compound, 23 nL, Libraries and controls
3, Compound, 1 uL, EC80 TSH (4 nM final)
5, Reagent, 2 uL, cAMP antibody diluted 1:20 in lysis buffer
6, Time, 30 minutes, Room temperature
7, Detector, HTRF settings, Viewlux

Compound	activity, negative = inhibition [%]	outcome
CSc1ccc2c(c1)N(CCC1CCCCN1C)c1ccccc1S2 (stereo not given)	-3.92	
CNC(=O)Oc1ccc2c(c1)[C@]1(C)CCN(C)[C@@H]1N2C	-0.117	
C=Cc1c(C)c2cc3[nH]c(cc4nc(cc5nc(cc1[nH]2)C(C)=C5CCC(=O)O)C(CCC(=O)O)=C4C)c(C)c3C=C	-10.9	
CC1=C(CC(=O)O)c2cc(F)ccc2/C1=C\c1ccc(S(C)=O)cc1 (stereo not given)	-1.16	
COc1ccc(Cl)cc1C(=O)NCCc1ccc(S(=O)(=O)NC(=O)NC2CCCCC2)cc1	-0.125	
C#CCN(C)Cc1ccccc1	0.0419	
CN(C)CCCN1c2ccccc2CCc2ccccc21	-0.117	
CC(C)NC[C@H](O)c1ccc(O)c(O)c1		inactive
CN1CCN(C2Cc3ccccc3Sc3ccc(Cl)cc32)CC1 (stereo not given)	0.251	
CN(C)CCOC(C)(c1ccccc1)c1ccccn1 (stereo not given)	-1.7	
CNCCC(Oc1ccc(C(F)(F)F)cc1)c1ccccc1 (stereo not given)	0.0259	
CCN(CC)CCNC(=O)c1cc(Cl)c(N)cc1OC	-0.157	
CC(CN1c2ccccc2Sc2ccccc21)N(C)C (stereo not given)	-0.235	
C[C@](N)(Cc1ccc(O)cc1)C(=O)O	0.219	
CCCn1cnc2c1c(=O)n(CCCCC(C)=O)c(=O)n2C	-0.992	
CN(C)CC[C@@H](c1ccc(Cl)cc1)c1ccccn1	0.0861	
CCN(CC)CCCC(C)Nc1c2ccc(Cl)cc2nc2ccc(OC)cc12 (stereo not given)	-6.22	
CN(C)CCC=C1c2ccccc2CCc2ccccc21	-0.094	

Compound	activity, negative = inhibition [%]	outcome
N=c1c[n+](N2CCOCC2)[n-]o1	-0.569	
Nc1cc(=O)[nH]c(N)n1	-2.4	
NC(N)=NCCC[C@H](N)C(=O)O	-0.708	
C[C@H]1O[C@@H](n2cc(F)c(=O)[nH]c2=O)[C@H](O)[C@@H]1O	-0.947	
CN(C)CCCN1c2ccccc2Sc2ccc(Cl)cc21	-0.444	
CNCCCC1c2ccccc2C=Cc2ccccc21	0.877	
OCCN1CCN(CCCN2c3ccccc3Sc3ccc(Cl)cc32)CC1	-1.66	
CC(CN(C)C)CN1c2ccccc2CCc2ccccc21 (stereo not given)	0.0548	
CCCCCCCCCCCCCCCC(=O)NCCO	0.243	
CC(C)(C)c1onc(OCP(=O)(O)O)c1CC(N)C(=O)O (stereo not given)	-0.243	
CNCC(O)c1ccc(O)c(O)c1 (stereo not given)	-0.739	
CC(C)(C(=O)O)c1ccc(C(O)CCCN2CCC(C(O)(c3ccccc3)c3ccccc3)CC2)cc1 (stereo not given)	-1.74	
COC(=O)C1=C(C)NC(C)=C(C(=O)OC)C1c1ccccc1[N+](=O)[O-]	-1.34	
OCc1cc(C(O)CNCCCCCCOCCCCc2ccccc2)ccc1O (stereo not given)	0.188	
Cc1cc(N)c2ccccc2[n+]1CCCCCCCCCC[n+]1c(C)cc(N)c2ccccc21	-0.634	
O=C1N=C(O)CN1/N=C/c1ccc(-c2ccc([N+](=O)[O-])cc2)o1	-2.56	
CCN(CC)CCOC(=O)C1(C2CCCCC2)CCCCC1	-0.125	
